Assay outcomes (PubChem BioAssay)
Shown are actives, neighbours in structure and some others; about 0.37% of the full set was active somewhere.
Epigenetic derep = Quantitative High-Throughput Screen for Regulators of Epigenetic Control | Potency, µM (titrated, usually from 53.9 µM), for the others: top-dose GFP activation, hits mostly activators | 280,000 compounds, 0.2% hits | murine LDR cells, GFP reporter derepression, 30 h; note: potency is the fitted concentration of half-maximal effect; % of control where 0% means no effect; nearly all actives have a fitted effect of over 60% in size
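GFP-positive cell count by laser-scanning cytometry (objects 20–120 um) after 30 h, 37 C compound exposure of murine LDR cells; reporter is CMV-GFP integrated at a silenced locus, inducible by HDAC or DNMT inhibitors.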
Vif-APOBEC3F blk = qHTS for Inhibitors of Vif-A3F Interactions: qHTS | HeLa A3F-eYFP + Vif (tagged APOBEC3F with the HIV-1 protein that degrades it), YFP fluorescence increase | 390,000 compounds, 0.2% hits | Potency, µM (highest dose often 46.1 µM), for the others: at the top dose activity, negative = active; note: potency is the fitted concentration of half-maximal effect; % of control where 0% means no effect; nearly all actives have a fitted effect of over 65% in size
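HeLa cells stably expressing A3F-eYFP plus Vif, plated and incubated overnight at 37 deg C, then exposed to compounds overnight at 37 deg C. Blocked degradation read as raised yellow fluorescence (Ex 488/Em 500-530).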
TSG101-PTAP inh = qHTS Assay for Iinhibitors of HIV-1 Budding by Blocking the Interaction of PTAP/TSG101. Tumor susceptibility gene 101 protein (Homo sapiens), Q99816. AID 493005, 2010. 340,000 tested, under 10 active. Potency, µM (titrated, usually from 115 µM), inactives show at the highest dose activity change, negative = inhibition, most hits filed as inhibitors. Fluorescence polarization, FITC-PTAP peptide / Tsg101 binding; active = well fitted inhibition curve with a large enough effect in the main read-out, with a control signal flat, not every such curve was filed as active; inconclusive = small, poorly fitted or top-dose-only effect, or effect the other way, or a change in a side signal; inactive = no such curve, though single readings can be large or run the other way; note: potency is the fitted concentration of half-maximal effect; % of control where 0% means no effect
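Fluorescence anisotropy tracks displacement of a FITC-tagged PTAP peptide (50 nM) from the Tsg101 binding domain (10 uM), following a 20 min room-temperature incubation at pH 7.5.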
Vif-APOBEC3G blk = qHTS for Inhibitors of Vif-A3G Interactions: qHTS | AID 602310, 2012 | Potency, µM (top dose mostly 46.1 µM), for inactives: at the top dose activity, negative = active, hits mostly inhibitors | HeLa A3G-eYFP + Vif (tagged APOBEC3G with the HIV-1 protein that degrades it), YFP fluorescence, overnight | DNA dC->dU-editing enzyme APOBEC-3G (Homo sapiens), Q9HC16 | 410,000 compounds, 0.076% hits; note: potency is the fitted concentration of half-maximal effect; % is set by controls: 0 for no effect and ±100 for the full control effect; nearly all actives have a fitted effect of over 60% in size
Target sequence (Q9HC16 whole entry, looked up): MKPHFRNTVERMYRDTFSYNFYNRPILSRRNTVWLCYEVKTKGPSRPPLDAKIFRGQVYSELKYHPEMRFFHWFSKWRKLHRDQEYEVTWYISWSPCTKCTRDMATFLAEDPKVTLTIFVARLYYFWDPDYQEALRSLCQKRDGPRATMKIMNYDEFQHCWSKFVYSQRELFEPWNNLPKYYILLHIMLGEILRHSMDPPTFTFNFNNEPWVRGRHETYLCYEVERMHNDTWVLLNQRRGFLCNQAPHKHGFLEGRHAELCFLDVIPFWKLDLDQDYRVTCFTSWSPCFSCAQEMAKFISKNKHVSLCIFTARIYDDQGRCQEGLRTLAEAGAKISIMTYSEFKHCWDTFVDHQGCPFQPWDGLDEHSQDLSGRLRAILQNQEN
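Read-out is eYFP fluorescence (Ex 488/Em 500-530) from Vif-expressing HeLa A3G-eYFP cells; more signal means A3G escaped Vif-mediated degradation. Cells plated overnight, compound pinned in, incubated overnight at 37 deg C.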
CBFb-RUNX1 inh = qHTS Assay for Compounds Blocking the Interaction Between CBF-beta and RUNX1 for the Treatment of Acute Myeloid Leukemia; 230,000 tested, under 10 active; Potency, µM (top dose mostly 59.8 µM), for the others: at the highest dose activity, negative = inhibition, usual class: inhibitors; Runt-related transcription factor 1 (Homo sapiens) + Core-binding factor subunit beta …; AlphaScreen CBFb-His/RUNX1-biotin binding, biochemical; AID 1477, 2009; note: % of control where 0% means no effect
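CBFb-His/RUNX1-biotin, 30 nM each, preincubated 20 min RT; compound 15 min RT; Ni + streptavidin beads 50 ng each, 90 min RT; AlphaScreen read.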
MBNL1 CUG block = qHTS Assay for Inhibitors of MBNL1-poly(CUG) RNA binding; Muscleblind-like protein 1 (Homo sapiens), Q9NR56; TR-FRET MBNL1-His/biotin-(CUG)12 binding, 665/545 ratio; Potency, µM (highest dose often 57.5 µM), without a hit: at the highest dose activity change, negative = inhibition, hits mostly inhibitors; 280,000 compounds, 0.036% hits; AID 2675, 2010; active = well fitted inhibition curve with a large enough effect in the signal ratio, with a control signal flat, not every such curve was filed as active; inconclusive = small, poorly fitted or top-dose-only effect, or effect the other way, or a change in a side signal; inactive = no such curve, though single readings can be large or run the other way; the % refers to the signal ratio; note: potency is the fitted concentration of half-maximal effect; % is set by controls: 0 for no effect and ±100 for the full control effect
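Compound titration spanned 92 nM–58 uM against the MBNL1-His/biotin-(CUG)12 complex. After 60 min at room temperature with 5 nM streptavidin-XL665 and 0.055 ng/ul terbium anti-His, ratiometric 665/545 nm emission (Ex 340 nm) normalized to controls.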
* = called active by the depositor; ? = inconclusive; / = no result given; [ ] = another dose, or the depositor's remark. Unless noted, calls come from the whole dose curve; as a rule, active = well fitted curve in the direction sought with a large enough effect; inconclusive = small, poorly fitted or top-dose-only effect, or another doubt; inactive = no such curve, though single readings can be large; an effect the other way counts as inactive or inconclusive.

SMILES	Epigenetic derep	Vif-APOBEC3F blk	TSG101-PTAP inh	Vif-APOBEC3G blk	CBFb-RUNX1 inh	MBNL1 CUG block
CC(C)(C)n1ncc2c(=O)n(Cc3ccccc3F)cnc21	/	/	/	0%	/	/
O=C1Nc2ccc(Br)cc2C12NNc1ccccc1O2 (stereo not given)	18µM*	?	3%	?	-18%	3%
Cn1c(N/N=C/c2cc3ccccc3nc2Cl)nc2ccccc21	?	22µM*	?	11µM*	1%	?
Cc1cc(/C=C2\SC(=S)NC2=O)c(C)n1-c1ccc(O)cc1	6%	?	4%	-15%	?	15%
NC1=NC(=Nc2cccc(S(N)(=O)=O)c2)c2ccccc21	0%	2%	-5%	-1%	11%	/
COc1ccc(OC)c2sc(NC(=O)CCSc3ccccc3)nc12	1%	-3%	1%	0%	4%	-9%
CCSc1nnc(-c2sc3nnc(-c4ccccc4)c(-c4ccccc4)c3c2N)o1	?	13µM*	?	3.2µM*	16%	14%
COc1cc(N=Nc2cccc(S(N)(=O)=O)c2)c2ccccc2c1N	32µM*	25µM*	-1%	?	?	?
CN(C)c1ccc(/C=C/c2ccnc3ccc(-c4ccccc4)cc23)cc1	/	/	/	7.1µM*	/	/
O=c1[nH]c(=S)c2n[nH]nc2[nH]1	/	/	/	-3%	/	/
CC(C)(C)c1ccc(C(=O)C[n+]2ccc(Cl)c3ccc(Cl)cc32)cc1	/	/	/	-30%	/	/
O=S(=O)(Nc1nc2ccccc2nc1N1CCc2ccccc2C1)c1ccc(Cl)cc1	-1%	-39%	-3%	-14%	-14%	/
CC[N+](C)(C)c1ccc(/C=C/c2ccnc3ccccc23)cc1	/	/	/	6%	/	/
COc1ccc2[nH]cc(C(=O)CNc3nccs3)c2c1	/	/	/	-1%	/	/
CN(C)c1cc2c3ccccc3ccc2c2ccccc12	/	/	/	-3%	/	/
CCCS(=O)(=O)c1ncc(Cl)c(C(=O)Nc2sc3c(c2C(=O)NCC)CCCC3)n1	/	/	/	-4%	/	/
O=c1c(/C=C(\O)c2ccc(F)cc2)nc2ccccc2n1-c1ccccc1	13µM*	?	?	1%	-6%	-2%
Cc1ccc(-c2nc3ncccc3o2)cc1NC(=O)c1ccc([N+](=O)[O-])o1	/	22µM*	-2%	0%	/	?
O=[N+]([O-])c1ccc(/C=C/c2ccnc3ccccc23)cc1	/	/	/	2%	/	/
CCN(CC)c1ccc(/C=C(\C#N)c2ccccn2)cc1	18µM*	?	6%	10µM*	13%	?
O=C(N=c1ccn(-c2nc3ccccc3nc2NS(=O)(=O)c2ccc(Cl)cc2)cc1)c1cccs1	?	7.9µM*	?	-14%	8%	?
COC(=O)c1cc(NC(=O)c2cccc(Cl)c2)c(=O)oc1/C=C/Nc1cc(C)cc(C)c1	3.5µM*	/	/	/	16%	9%
O=C(C[N+]12CCCc3cccc(c31)CCC2)c1ccc(Cl)c2ccccc12	/	/	/	0%	/	/
COC(=O)[C@H]1[C@H]2C[C@@H]3c4[nH]c5cc(OC)ccc5c4CCN3C[C@H]2C[C@@H](OC(=O)c2cc(OC)c(OC)c(OC)c2)[C@@H]1OC	22µM*	?	5%	-13%	?	?
COCCn1c(=O)[nH]c2cc(C(=O)Nc3ccc(OC)cc3)ccc2c1=O	-1%	-2%	/	3%	/	/
